± gives the standard deviation of the averaged measurements.
Legend:
Assay in all cases: cell viability (% of vehicle); higher = less cytotoxic
HCI01 [1] = cells of a triple-negative basal-like breast cancer xenograft; conditions: 10 µM; 72 h
HCI03 = cells of an ER-positive luminal breast cancer xenograft; conditions: 10 µM; 72 h
HCI09 = cells of a triple-negative luminal androgen receptor type breast cancer xenograft; conditions: 10 µM; 72 h
HCI11 = cells of an ER-positive luminal breast cancer xenograft; conditions: 10 µM; 72 h
HCI13 = cells of an ER-positive luminal breast cancer xenograft; conditions: 10 µM; 72 h
HCI16 = cells of a triple-negative basal-like breast cancer xenograft; conditions: 10 µM; 72 h
UCD52 [2] = cells of a triple-negative basal-like breast cancer xenograft; conditions: 10 µM; 72 h
WHIM2 [3] = cells of a triple-negative basal-like breast cancer xenograft; conditions: 10 µM; 72 h
HCI01 [4] = conditions: 1 µM; 72 h
UCD52 [5] = conditions: 1 µM; 72 h
WHIM2 [6] = conditions: 1 µM; 72 h
WHIM30 [7] = cells of a triple-negative basal-like breast cancer xenograft; conditions: 1 µM; 72 h
WHIM30 [8] = conditions: 10 µM; 72 h

CC(C)(C)C(=O)OCOP(=O)(COCCn1cnc2c(N)ncnc21)OCOC(=O)C(C)(C)C [Adefovir Dipivoxil]
cell viability (HCI01 [1]): 109 ± 43
cell viability (HCI03): 148
cell viability (HCI09): 62.7 ± 38
cell viability (HCI11): 105
cell viability (HCI13): 43.6 ± 9.2
cell viability (HCI16): 129
cell viability (UCD52 [2]): 101 ± 9.6
cell viability (WHIM2 [3]): 50.6 ± 3.7

CC(C)c1nc(N(C)S(C)(=O)=O)nc(-c2ccc(F)cc2)c1C=CC(O)CC(O)CC(=O)[O-].CC(C)c1nc(N(C)S(C)(=O)=O)nc(-c2ccc(F)cc2)c1C=CC(O)CC(O)CC(=O)[O-].[Ca+2] (configuration not stated) [Rosuvastatin Calcium]
cell viability (HCI01 [4]): 96.2
cell viability (UCD52 [5]): 83.1
cell viability (WHIM2 [6]): 83.4
cell viability (WHIM30 [7]): 84.8
cell viability (HCI01 [1]): 109 ± 2.8
cell viability (HCI03): 115
cell viability (HCI09): 112 ± 44
cell viability (HCI13): 126 ± 30
cell viability (HCI16): 117
cell viability (UCD52 [2]): 50.8 ± 4.2
cell viability (WHIM2 [3]): 44.1 ± 6.8
cell viability (WHIM30 [8]): 88.4 ± 11

CNC(=O)C(Cc1c[nH]c2ccccc12)NC(=O)C(CC(=O)NO)CC(C)C (configuration not stated)
cell viability (HCI01 [1]): 141 ± 3.8
cell viability (HCI03): 116
cell viability (HCI09): 88.9 ± 9.2
cell viability (HCI11): 129
cell viability (HCI13): 92.5 ± 5.4
cell viability (HCI16): 140
cell viability (UCD52 [2]): 126 ± 16
cell viability (WHIM2 [3]): 105 ± 14

CS(=O)(=O)CCNCc1ccc(-c2ccc3ncnc(Nc4ccc(OCc5cccc(F)c5)c(Cl)c4)c3c2)o1 [Lapatinib]
cell viability (HCI01 [1]): 112 ± 63
cell viability (HCI03): 45.4
cell viability (HCI09): 39.3 ± 17
cell viability (HCI11): 98.8
cell viability (HCI13): 42.2 ± 0.47
cell viability (HCI16): 168
cell viability (UCD52 [2]): 51.2 ± 3.6
cell viability (WHIM2 [3]): 40.7 ± 5.3

CCCc1cc(=O)[nH]c(=S)[nH]1 [Propylthiouracil]
cell viability (HCI01 [1]): 70.4 ± 44
cell viability (HCI03): 153
cell viability (HCI09): 100 ± 12
cell viability (HCI11): 97.8
cell viability (HCI13): 143 ± 30
cell viability (HCI16): 120
cell viability (UCD52 [2]): 91.2 ± 3.8
cell viability (WHIM2 [3]): 100 ± 38

NS(=O)(=O)c1cc2c(cc1Cl)NC(C(Cl)Cl)NS2(=O)=O (configuration not stated) [Trichlormethiazide]
cell viability (HCI01 [1]): 104 ± 57
cell viability (HCI03): 164
cell viability (HCI09): 98.053 ± 0.0031
cell viability (HCI11): 89.9
cell viability (HCI13): 129.2 ± 0.42
cell viability (HCI16): 186
cell viability (UCD52 [2]): 142 ± 9.3
cell viability (WHIM2 [3]): 141 ± 8.7

CC1CCN(C(=O)CC#N)CC1N(C)c1ncnc2[nH]ccc12.O=C(O)CC(O)(CC(=O)O)C(=O)O (configuration not stated)
cell viability (HCI01 [1]): 188 ± 8.3
cell viability (HCI03): 151
cell viability (HCI09): 77.7 ± 1.5
cell viability (HCI11): 115
cell viability (HCI13): 104 ± 9.7
cell viability (HCI16): 141
cell viability (UCD52 [2]): 109 ± 21
cell viability (WHIM2 [3]): 87.9 ± 3

C1=C\COCc2cc(ccc2OCCN2CCCC2)Nc2nccc(n2)-c2cccc(c2)COC/1 [Pacritinib]
cell viability (HCI01 [4]): 70.5
cell viability (UCD52 [5]): 49.1
cell viability (WHIM2 [6]): 77.3
cell viability (WHIM30 [7]): 47.3
cell viability (HCI01 [1]): 28.9 ± 7.5
cell viability (HCI09): 25.9 ± 3.1
cell viability (HCI11): 131
cell viability (HCI13): 50.7 ± 7
cell viability (HCI16): 133
cell viability (UCD52 [2]): 35.1 ± 1.6
cell viability (WHIM2 [3]): 49.9 ± 4.6
cell viability (WHIM30 [8]): 50.7 ± 17

CCCNC(C)C(=O)Nc1ccccc1C (configuration not stated) [Prilocaine]
cell viability (HCI01 [1]): 77.2 ± 50
cell viability (HCI03): 145
cell viability (HCI09): 102 ± 1.6
cell viability (HCI11): 92
cell viability (HCI13): 119.7 ± 0.81
cell viability (HCI16): 108
cell viability (UCD52 [2]): 79.7 ± 1.1
cell viability (WHIM2 [3]): 98.7 ± 19

Cc1c(OCC(F)(F)F)ccnc1CS(=O)c1nc2ccccc2[n-]1.[Na+] (configuration not stated) [Lansoprazole sodium]
cell viability (HCI01 [1]): 181 ± 1.4
cell viability (HCI03): 145
cell viability (HCI09): 124 ± 9
cell viability (HCI11): 163
cell viability (HCI13): 135 ± 5.7
cell viability (HCI16): 152
cell viability (UCD52 [2]): 138.2 ± 0.31
cell viability (WHIM2 [3]): 143 ± 9.9

O=C(c1cc(Cc2n[nH]c(=O)c3ccccc23)ccc1F)N1CCN(C(=O)C2CC2)CC1
cell viability (HCI01 [1]): 166 ± 50
cell viability (HCI03): 112
cell viability (HCI09): 72.2 ± 9.9
cell viability (HCI11): 129
cell viability (HCI13): 103 ± 5.2
cell viability (HCI16): 166
cell viability (UCD52 [2]): 117 ± 16
cell viability (WHIM2 [3]): 105 ± 6.3

CCc1cnn2c(NCc3ccc[n+]([O-])c3)cc(N3CCCCC3CCO)nc12 (configuration not stated)
cell viability (HCI01 [4]): 46.8
cell viability (UCD52 [5]): 29.2
cell viability (WHIM2 [6]): 38.1
cell viability (WHIM30 [7]): 34.9
cell viability (HCI01 [1]): 38.1 ± 3.4
cell viability (HCI09): 62.5 ± 35
cell viability (HCI11): 72.6
cell viability (HCI16): 92.9
cell viability (UCD52 [2]): 42.1 ± 6.4
cell viability (WHIM2 [3]): 48.7 ± 12
cell viability (WHIM30 [8]): 66.2 ± 6.1

CC(C)C1=CC(=C2NNC(=O)N2c2ccc3c(ccn3C)c2)C(=O)C=C1O [Ganetespib (STA-9090)]
cell viability (HCI01 [4]): 83.9
cell viability (UCD52 [5]): 46.6
cell viability (WHIM2 [6]): 55.2
cell viability (WHIM30 [7]): 138
cell viability (HCI01 [1]): 59.1 ± 28
cell viability (HCI03): 53.9
cell viability (HCI09): 25.3 ± 2
cell viability (HCI11): 36.5
cell viability (HCI16): 68.2
cell viability (UCD52 [2]): 48.6 ± 9.8
cell viability (WHIM2 [3]): 95 ± 7.9
cell viability (WHIM30 [8]): 96.6 ± 1.9

CCN(CC)C(=O)C1(c2ccccc2)CC1CN.Cl (configuration not stated) [Milnacipran HCl]
cell viability (HCI01 [1]): 68.6 ± 44
cell viability (HCI03): 137
cell viability (HCI09): 96.4 ± 9.2
cell viability (HCI11): 98.1
cell viability (HCI13): 127 ± 14
cell viability (HCI16): 105
cell viability (UCD52 [2]): 86.4 ± 1.7
cell viability (WHIM2 [3]): 93.8 ± 47

CC(=O)C1(O)Cc2c(O)c3c(c(O)c2C(OC2CC(N)C(O)C(C)O2)C1)C(=O)c1ccccc1C3=O.Cl (configuration not stated) [Idarubicin HCl]
cell viability (UCD52 [5]): 32.5
cell viability (WHIM2 [6]): 28.8
cell viability (WHIM30 [7]): 41.2
cell viability (HCI01 [1]): 37.5 ± 5.3
cell viability (HCI03): 67.6
cell viability (HCI09): 28.4 ± 1.2
cell viability (HCI11): 27.8
cell viability (HCI13): 47.1 ± 3.2
cell viability (HCI16): 32.1
cell viability (UCD52 [2]): 31.4 ± 6.4
cell viability (WHIM2 [3]): 29.3 ± 9.9
cell viability (WHIM30 [8]): 44.7 ± 14

COC(=O)Nc1nc2ccc(Sc3ccccc3)cc2[nH]1 [Fenbendazole]
cell viability (HCI01 [1]): 193 ± 48
cell viability (HCI03): 129
cell viability (HCI09): 182 ± 25
cell viability (HCI11): 129
cell viability (HCI13): 155 ± 32
cell viability (HCI16): 153
cell viability (UCD52 [2]): 121.4 ± 0.081
cell viability (WHIM2 [3]): 142 ± 20

Cc1cnc(C(=O)O)c[n+]1[O-] [Acipimox]
cell viability (HCI01 [1]): 76.1 ± 45
cell viability (HCI03): 159
cell viability (HCI09): 98.5 ± 17
cell viability (HCI11): 78.9
cell viability (HCI13): 90.4 ± 3.8
cell viability (HCI16): 103
cell viability (UCD52 [2]): 79.6 ± 5.9
cell viability (WHIM2 [3]): 108 ± 1.4

CC1(COc2ccc3c(c2)ncn3-c2ccc3cccc(N4CCC(N)CC4)c3n2)COC1
cell viability (HCI01 [4]): 97.6
cell viability (UCD52 [5]): 138
cell viability (WHIM30 [7]): 71.3
cell viability (HCI01 [1]): 41.1 ± 22
cell viability (HCI09): 12.7 ± 2.4
cell viability (HCI13): 26.6 ± 24
cell viability (UCD52 [2]): 34 ± 9.8
cell viability (WHIM2 [3]): 35 ± 13
cell viability (WHIM30 [8]): 60.3 ± 3.4

NC(=O)OCC(COC(N)=O)c1ccccc1 [Felbamate]
cell viability (HCI01 [1]): 71.2 ± 42
cell viability (HCI03): 137
cell viability (HCI09): 90.7 ± 10
cell viability (HCI11): 95.3
cell viability (HCI13): 103 ± 8.3
cell viability (HCI16): 101
cell viability (UCD52 [2]): 81.2 ± 7.7
cell viability (WHIM2 [3]): 99.5 ± 11
